# Results published in the supplement of paper PMC12350171.
# Structures can show the parent of a compound that is named as a salt.
# System: Haemophilus parainfluenzae
# Experiment: growth AUC normalised to DMSO control (fraction of control); higher = less growth inhibition, active = hit call of the paper
# Settings: 20 µM;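 active = AUC significantly below DMSO controls by Student t-fit with adjusted P under 0.01; inactive = not significantly reduced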
# How it was run: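 After two anaerobic passages, pathogens were added at a starting OD578 of 0.01 to pre-reduced mGAM plates holding compound at 20 μM with 1% DMSO; hemin and NAD were supplemented for Haemophilus parainfluenzae. Sealed with breathable membranes, plates were read at OD578 hourly for 24 h, in three biological replicates. The trapezoidal rule, applied up to the exponential-to-stationary transition, gave the growth-curve AUC, which was normalised to DMSO controls on the same plate.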
row,SMILES,growth AUC normalised to DMSO control
1,Clc1ccc(COC(Cn2ccnc2)c2ccc(Cl)cc2Cl)c(Cl)c1 (stereo unspecified) [Miconazole],0.997 (inactive)
2,CCCCN(CCCC)CCCOC(=O)c1ccc(N)cc1 [Butacaine],0.998 (inactive)
3,CN(C)CCCN1c2ccccc2CCc2ccc(Cl)cc21 [Clomipramine hydrochloride],0.922 (inactive)
4,OCCN1CCN(CCCN2c3ccccc3Sc3ccc(C(F)(F)F)cc32)CC1 [Fluphenazine dihydrochloride],0.999 (inactive)
5,CC(=O)Oc1ccc(C(c2ccc(OC(C)=O)cc2)c2ccccn2)cc1 [Bisacodyl],1.03 (inactive)
6,C[C@@H](O)[C@H]1C(=O)N2C(C(=O)O)=C(SCCNC=N)C[C@H]12 [Imipenem],1.01 (inactive)
7,CCC(NC(C)C)C(O)c1ccc(O)c(O)c1 (stereo unspecified) [Isoetharine mesylate salt],1.01 (inactive)
8,Cc1c(C)c2c(c(C)c1O)CCC(C)(COc1ccc(CC3SC(=O)NC3=O)cc1)O2 (stereo unspecified) [Troglitazone],0.984 (inactive)
9,COC1=C(OC)C(=O)C(CCCCCCCCCCO)=C(C)C1=O [Idebenone],1.04 (inactive)
10,COC(=O)C1=C(C)NC(C)=C(C(=O)OCCN(C)Cc2ccccc2)C1c1cccc([N+](=O)[O-])c1 (stereo unspecified) [Nicardipine hydrochloride],1.01 (inactive)
11,NC[C@@H]1O[C@@H](O[C@H]2[C@H](O)[C@@H](O[C@H]3O[C@H](CO)[C@@H](O)[C@H](N)[C@H]3O)[C@H](N)C[C@@H]2N)[C@@H](O)[C@H](O)[C@H]1O [Kanamycin A sulfate],0.976 (inactive)
12,Cn1nnc2c(C(N)=O)ncn2c1=O [Temozolomide],0.975 (inactive)
13,CN(C)[C@@H]1C(=O)C(C(N)=O)=C(O)[C@@]2(O)C(=O)C3=C(O)c4c(O)ccc(Cl)c4[C@@H](O)[C@H]3C[C@@H]12 [Demeclocycline hydrochloride],0.0384 (active)
14,NCCc1cc[nH]n1 [Betazole hydrochloride],1 (inactive)
15,NNC(=O)c1ccncc1 [Isoniazid],1.09 (inactive)
16,O=C(c1ccccc1)c1ccc2n1CCC2C(=O)O (stereo unspecified) [Ketorolac tromethamine],0.972 (inactive)
17,CN(C)CCn1nnnc1SCC1=C(C(=O)O)N2C(=O)[C@@H](NC(=O)Cc3csc(N)n3)[C@H]2SC1 [Cefotiam hydrochloride],0.0401 (active)
18,CCN1CCN(C(=O)N[C@@H](C(=O)N[C@@H]2C(=O)N3C(C(=O)O)=C(CSc4nnnn4C)CS[C@H]23)c2ccc(O)cc2)C(=O)C1=O [Cefoperazone dihydrate],0.0355 (active)
19,Nc1ccn([C@@H]2O[C@H](CO)[C@@H](O)C2(F)F)c(=O)n1 [Gemcitabine],1.1 (inactive)
20,CNc1ncnc2c1ncn2[C@@H]1O[C@H](CO)[C@@H](O)[C@H]1O [N6-methyladenosine],1.01 (inactive)
21,C#C[C@]1(O)CC[C@H]2[C@@H]3CCC4=C(CCC(=O)C4)[C@H]3CC[C@@]21C [Norethynodrel],0.989 (inactive)
22,COc1ccc2cc([C@H](C)C(=O)O)ccc2c1 [(S)-Naproxen],1 (inactive)
23,CN(C)CCOC(c1ccccc1)c1ccccc1.Cn1c(=O)c2[nH]c(Cl)nc2n(C)c1=O [Dimenhydrinate],0.901 (inactive)
24,CCCCCCCCNC(C)C(O)c1ccc(SC(C)C)cc1 (stereo unspecified) [Suloctidil],0.986 (inactive)
25,Cc1ncc([N+](=O)[O-])n1CCO [Metronidazole],0.906 (inactive)
26,COc1ccc2c(c1)C(=O)N(CCc1ccc(S(=O)(=O)NC(=O)NC3CCCCC3)cc1)C(=O)C2(C)C [Gliquidone],0.998 (inactive)
